Laboratory results reported in PubChem BioAssay (EPA / NIEHS).
Active and inactive are the calls of the source. Rule for the calls: active = hit-call score of the fitted dose curve at least 0.9, where 1 is the maximum; inactive = score below 0.9.

assay: CEETOX_H295R_11DCORT: CeeTox H295R High-throughput Steroidogenesis Assay for 11-Deoxycortisol (11DCORT) (AID 2283432); conditions: actives raise or lower the signal;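 for AC50: 11-deoxycortisol secreted into the medium measured by LC-MS/MS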
Procedure: CEETOX_H295R is a cell-based, multiplexed-readout assay that uses H295R, a human adrenal gland cell line, with measurements taken at 48 hours after chemical dosing in a 96-well plate.CEETOX_H295R_11DCORT is one of 23 assay component(s) measured or calculated from the CEETOX_H295R assay. It is designed to make measurements of hormone induction, a form of inducible reporter, as detected with absorbance signals by HPLC-MS-MS technology.Data from the assay component CEETOX_H295R_11DCORT was analyzed into 1 assay endpoint. This assay endpoint, CEETOX_H295R_11DCORT, was analyzed with bidirectional fitting relative to DMSO as the negative control and baseline of activity. Using a type of inducible reporter, gain or loss-of-signal activity using HPLC-MS-MS was used to understand synthesis of 11-Deoxycortisol in H295R cell line at 48hr of chemical exposure. To generalize the intended target to other relatable targets, this assay endpoint is annotated to the steroid hormone intended target family, where the subfamily is glucocorticoids.
Cell culture and media preparation procedures were conducted in accordance with OECD Test No. 456 guidelines, with minor modifications. H295R cells (ATCC CRL-2128) were expanded for 5 passages and frozen in batches in liquid nitrogen. Prior to the steroidogenesis assay, H295R cells were thawed and passed at least 4 times. The maximum passage was 10. Cells were maintained in a 1:1 mixture of DMEM/F12 supplemented with 5ml/L ITS+ Premix (BD Bioscience) and 12.5 ml/L Nu-Serum (BD Bioscience). After seeding cells into 96-well plates at 50-60% confluency, cells were allowed to adhere overnight. Prior to chemical testing, culture medium was replaced with 175 uL medium containing 10 uM forskolin to stimulate steroidogenesis for 48 hours. Following prestimulation, forskolin medium was replaced with medium containing test chemical solubilized in DMSO (ensuring a final concentration of 0.1% DMSO). Test chemicals were incubated for 48 hours, then the medium was removed and split into 2 vials containing approximately 75uL each, and stored at -80 C prior to hormone analysis. For steroid quantification, media samples were shipped to OpAns, LLC (Durham, NC) on dry ice, and samples were thawed to room temperature prior to liquid-liquid extraction. Steroid hormones were extracted from media samples using methyl tertbutyl ether (MTBE). An extra derivatization with dansyl chloride was included for estrogen (estrone and estradiol) detection only. Steroid hormones were separated by HPLC, eluted using a reverse phase C18 gradient with electrospray positive ionization, followed by quantification by tandem mass spectrometry (MS/MS). Data were acquired on a MassHunter Workstation Acquisition version B03.01 (Agilent Technologies, Inc.) and processed using MassHunter Quantitative Analysis for QQQ. Accuracy was determined for each hormone analyte from 3 standards to determine upper and lower limits of quantification (ULOQ and LLOQ, respectively) using a 7-point standard curve. Precision and accuracy of the extraction and quantification methods were calculated as the percent relative standard deviation (%RSD) of the spiked standards and percent spiked standard recovered, respectively. The goal was to achieve 100% accuracy (i.e., recover all spiked-in standard at quantification with minimal loss during run time) and good precision (i.e., have %RSD <15% to ensure reproducibility). Test medium was removed following chemical exposure, and cell viability was evaluated in the same wells by MTT. MTT procedures were as follows: after removal of test medium, 500 uL of 0.5 mg/ml of 3-[4,5-dimethylthiazol-2-y]2,5-diphenyltetrazoliumbromide solution was added to the cells. Following a 4-hour incubation at 37 C and 5% CO2 to allow formazan-crystal formation, the MTT solution was removed and blue formazan salt crystals were solubilized using 500uL anhydrous isopropanol with shaking for 20 minutes. […]

**Q.** Which outcome does the source give for `FC(F)C(F)(F)OCC(Cn1cncn1)c1ccc(Cl)cc1Cl` (stereo not drawn) here?
**A.** inactive

**Q.** With `CNC(=O)Oc1cccc2c1OC(C)(C)O2` as the compound, how does the outcome read?
**A.** inactive

**Q.** With `CCOC(=O)COc1cc(-c2nn(C)c(OC(F)F)c2Cl)c(F)cc1Cl` as the compound, how does the outcome read?
**A.** inactive

**Q.** With `CNC(=O)ON=C(C)SC` as the compound, how does the outcome read?
**A.** inactive

**Q.** For `COP(=O)(NC(C)=O)SC` (stereo not drawn), which outcome is on record?
**A.** inactive

**Q.** For `CNc1cnn(-c2cccc(C(F)(F)F)c2)c(=O)c1Cl`, which AC50 is on record?
**A.** 11.5 µM (active)

**Q.** With `Nc1nc(N)nc(NC2CC2)n1` as the compound, how does the outcome read?
**A.** inactive

**Q.** Which AC50 does the source give for `CCOP(=O)(NC(C)C)Oc1ccc(SC)c(C)c1` (stereo not drawn) here?
**A.** 24 µM (active)

**Q.** Which outcome does the source give for `O=C(O)c1cc(Oc2ccc(C(F)(F)F)cc2Cl)ccc1[N+](=O)[O-]` here?
**A.** inactive

**Q.** Which outcome does the source give for `CCCSP(=O)(OCC)SCCC` here?
**A.** inactive

**Q.** For `CCOP(=S)(OCC)Oc1cc(C)nc(C(C)C)n1`, which AC50 is on record?
**A.** 50 µM (active)

**Q.** For `CCOP(=S)(OCC)Oc1ccc2c(C)c(Cl)c(=O)oc2c1`, which AC50 is on record?
**A.** 5 µM (active)

**Q.** For `CCCOCC(=Nc1ccc(Cl)cc1C(F)(F)F)n1ccnc1`, which outcome is on record?
**A.** inactive

**Q.** With `C#CC(C)(C)NC(=O)c1cc(Cl)cc(Cl)c1` as the compound, how does the AC50 read?
**A.** 19.1 µM (active)

**Q.** Which outcome does the source give for `CCNc1nc(Cl)nc(NC(C)(C)C#N)n1` here?
**A.** inactive

**Q.** With `COc1ccc(C(=CC(=O)N2CCOCC2)c2ccc(Cl)cc2)cc1OC` as the compound, how does the outcome read?
**A.** inactive

**Q.** With `CCOP(=S)(OCC)Oc1ccc([N+](=O)[O-])cc1` as the compound, how does the AC50 read?
**A.** 2.57 µM (active)

**Q.** For `CSc1nnc(C(C)(C)C)c(=O)n1N`, which outcome is on record?
**A.** inactive
